A selection: hits, their analogues and other compounds. The true share with any hit is near 19%.
KB-V1 MDR tox: KB-V1 MDR subline cytotoxicity. KB-V1 MDR cells viability, CellTiter-Glo, 72 h. Potency, µM (titrated, usually from 46.1 µM), usual class: cytotoxic. 400,000 tested, 3.4% active. AID 1347076; note: nearly all actives have a fitted effect of over 60% in size
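Cells of the MDR subline KB-V1 are plated, dosed with compound at multiple concentrations, and incubated 72 h at 37 degrees C; CellTiter-Glo is then added and luminescence read after 10 min.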
TDP1 cell CPT: DT40-hTDP1 cell growth loss with CPT | AID 686979 | Potency, µM (doses to about 46.2 µM), inactives show at the highest dose activity change, negative = growth inhibition, usual class: inhibitors | chicken DT40 Tdp1-/-;hTDP1 cells + 20 nM CPT, ATP luminescence, 48 h | 420,000 tested, 12% active; note: nearly all actives have a fitted effect of over 55% in size
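Cell growth measured by CellTiter-Glo luminescence after a minimum 48 h, 37 C compound exposure with 20 nM CPT in Tdp1-knockout DT40 cells stably expressing hTDP1, seeded 400/well; qHTS titration format.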
HT1080 IDH1KD tx: toxicity to HT-1080 IDH1 knockdown cells (counter line); 360,000 tested, 2% active; AID 686971; Potency, µM (series often up to 46.1 µM), for inactives: top-dose activity, negative = toxicity, hits mostly cytotoxic; HT-1080 IDH1 knockdown viability, ATP luminescence, 48 h;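 note: 0% = DMSO wells and -100% = cell-free medium wells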
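Assay cells: HT-1080 with IDH1 knockdown, 750 per well, RPMI/5% FBS. Exposure: 48 h at 37 °C following 2 h pre-incubation. Read: CellTiter-Glo luminescence; fitted concentration-response, curve class assigned.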
TDP1 cell noCPT: qHTS for Inhibitors of human tyrosyl-DNA phosphodiesterase 1 (TDP1): qHTS in cells in absence of CPT; AID 686978, 2013; Potency, µM (series often up to 46.2 µM), without a hit: at the top dose activity change, negative = growth inhibition, actives largely listed as inhibitors; DT40 Tdp1-/- hTDP1 cells, no CPT, ATP luminescence, 48 h; 420,000 tested, 15% active; note: nearly all actives have a fitted effect of over 55% in size
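Chicken DT40 Tdp1-/- cells complemented with human TDP1, screened without camptothecin (DMSO vehicle only), 400 cells/well. Compounds pin-transferred, cells incubated at 37 °C for at least 48 hr. Growth read as ATP-dependent luminescence (CellTiter-Glo, 30 min at RT).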
KB-3-1 cytotox: KB-3-1 parental cell cytotoxicity. KB-3-1 viability, CellTiter-Glo ATP luminescence, 72 h. Potency, µM (doses to about 46.1 µM), hits mostly cytotoxic. 400,000 tested, 1.4% active; note: nearly all actives have a fitted effect of over 60% in size
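72 h, 37 °C compound treatment of KB-3-1 parental cells; CellTiter-Glo added, 10 min, luminescence read. Data corrected against DMSO-only plates and normalized before curve fitting.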
HT1080NT lethal: kills 2HG-producing HT-1080-NT fibrosarcoma cells. 360,000 tested, 1.6% active. HT-1080-NT fibrosarcoma viability, CellTiter-Glo ATP luminescence, 48 h. AID 686970. Potency, µM (titrated, usually from 46.1 µM), for the others: top-dose activity, negative = less viability, usual class: cytotoxic;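 note: NT is the 2HG producing partner of a matched IDH1 knockdown line; 0% = DMSO-treated cells and -100% = media-only wells without cells; nearly all actives have a fitted effect of over 55% in size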
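HT-1080-NT fibrosarcoma cells (2HG-overproducing), 750 cells/well in RPMI with 5% FBS, dosed after 2 h and incubated 48 h at 37C. CellTiter-Glo luminescence normalized to DMSO and no-cell wells; concentration-response curves fitted and classed.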
* = called active by the depositor; i = inactive; ? = inconclusive; · = no result shown; ! = not active in a repeat; [ ] = dose if it differs, or a comment. Calls come from the whole dose curve; as a rule, active = well fitted curve in the direction sought with a large enough effect; inconclusive = small, poorly fitted or top-dose-only effect, or another doubt; inactive = no such curve, though single readings can be large; an effect the other way counts as inactive or inconclusive. Unless noted, % is set by controls: 0 for no effect and ±100 for the full control effect; potency is the fitted concentration of half-maximal effect.

SMILES	KB-V1 MDR tox	TDP1 cell CPT	HT1080 IDH1KD tx	TDP1 cell noCPT	KB-3-1 cytotox	HT1080NT lethal
Nc1ncc(-n2cncn2)c(-c2ccc(Cl)cc2)n1	i	13.1%	-9.6%	1.1%	i	-2.7%
OC(CNCCc1ccccc1)COc1ccc(OCC(O)CNCCc2ccccc2)cc1 (stereo not drawn)	?	-92.4%	23.1µM*	16.4µM*	20.6µM*	?
COc1cc(CC(=O)Nc2nccs2)cc(OC)c1OC	i	-28.3%	-7.2%	-4.9%	i	-4.7%
Cc1ccccc1CC(=O)OCC(=O)Nc1ccc(C)c(S(=O)(=O)N2CCCCC2)c1	?	-20.9%	4.9%	-16.4%	i	-0.2%[9.24 µM]
O=C(N/N=C/c1ccccn1)c1cc(-c2ccc3ccccc3c2)n[nH]1	i	?	16.4µM*	?	i	?
C[C@@H]1CN([C@@H](C)CO)C(=O)Cc2cc(NC(=O)Nc3cccc4ccccc34)ccc2O[C@@H]1CN(C)Cc1ccc(C(F)(F)F)cc1	?	?	?	16.4µM*	?	-29.6%
CC(=O)c1ccc(NC(=O)c2cc3c(=O)oc4ccc(C)cc4c3s2)cc1	i	8.3%	·	-5.2%	i	·
CC1(C)CC(Nc2ccc(Nc3ccccc3)cc2)CC(C)(C)N1	i	16.4µM*	-24.6%	4.61µM*	i	?
CCOc1cc(/C=C/c2nc3cc(C)c(C)cc3s2)ccc1OCC(=O)N1CCOCC1	10.3µM*	?	13.0%	?	i	3.6%
CCCC1(c2ccccc2)NC(=O)N(CC(=O)NCc2ccc(OC)cc2)C1=O (stereo not drawn)	?	-8.2%	15.8%	18.2%	i	4.4%
O=C1/C(=C\c2ccc(C(F)(F)F)cc2)CSc2sccc21	i	-1.0%	13.5%	7.7%	i	-12.2%
COc1cc2c(cc1NC(=O)C(C)OC(=O)c1ccc(S(=O)(=O)Nc3ccccc3Cl)cc1)oc1ccccc12 (stereo not drawn)	i	23.1µM*	-0.2%	18.4µM*	i	-8.7%
NNC(=O)c1ccc(CSc2nc3ccccc3[nH]2)cc1	i	?	?	?	i	-10.6%
O=CC(=O)c1ccccc1	i	?	-10.6%	16.4µM*	i	5.0%
O=C(N/N=C/c1cccs1)c1ccccn1	?	-4.6%	-13.2%	-24.8%	i	-3.0%
CCCC(NC(=O)CCl)c1ccccc1 (stereo not drawn)	i	13µM*	?	29.1µM*	i	?
CCOC(=O)C1=C(CCc2ccccc2)NC(=O)NC1c1ccc(C#N)cc1 (stereo not drawn)	i	?	12.1%	?	i	0.0%
COc1ccccc1C(=O)N(CN1CCCC1=O)c1cccc(Cl)c1	i	?	-1.8%	?	i	2.9%
CCN(CC)c1ccc(-c2nn3c(-c4cccnc4)nnc3s2)cc1	7.31µM*	18.4µM*	-18.8%	20.6µM*	20.6µM*	-29.2%
COc1ccc(SCC(=O)Nc2ccccc2Cl)cc1	?	-0.3%	27.5%	-19.5%	?	18.7%
CC(=O)c1cccc(-n2nnnc2SCC(=O)Nc2ccccc2N2CCCCC2)c1	?	?	-24.9%	23.1µM*	?	-20.5%
O=C(Nc1cccc(S(=O)(=O)N2CCCCC2)c1)C1CCN(C(=O)c2ccc(Cl)cc2)CC1	·	?	-7.6%	?	·	0.0%
O=C(NC(c1ccc2ccccc2n1)c1cccs1)C1CCN(Cc2cccc(C(F)(F)F)c2)CC1 (stereo not drawn)	?	7.31µM*	16.4µM*	10.3µM*	?	?
CC(C)=C1SC(N2CCN(c3cccc(Cl)c3)CC2)=NC1=O	i	?	-17.7%	?	i	-3.8%
CN(CC(=O)Nc1cccc(S(=O)(=O)N2CCCC2)c1)CC(=O)Nc1ccc(F)c(F)c1F	20.6µM*	?	2.2%	?	i	-13.2%
SMILES	KB-V1 MDR tox	TDP1 cell CPT	HT1080 IDH1KD tx	TDP1 cell noCPT	KB-3-1 cytotox	HT1080NT lethal
COc1cc2c(cc1OC)CN(C(=O)CC1CC3CCC1C3)CC2 (stereo not drawn)	i	?	6.6%	?	i	13.8%
CCOc1ccc2nc(N3CCC(C(=O)N4CCN(c5ncccn5)CC4)CC3)sc2c1	i	?	-3.7%	?	?	-1.2%
CCNC(=S)Nc1cccc(S(=O)(=O)Nc2ccccc2OC)c1	i	?	-7.2%	23.1µM*	i	-11.9%
COc1cc(NC(=O)CSc2nc3ncccc3o2)cc(OC)c1	i	?	·	?	i	·
COc1ccc(NC(=O)CN(c2ccccc2)S(=O)(=O)c2ccccc2)c(OC)c1	?	?	-0.3%	?	i	-9.8%
CC(=O)Nc1cc(C(=O)N2CCCC2)ccc1Sc1ccc(Cl)cc1	i	20µM*	-5.7%	?	i	-3.4%
Cc1ccc(-n2nc(C)c3nc(CCC(=O)Nc4cccc(C)c4C)c(=O)n(C)c32)cc1	i	-10.7%	·	-1.5%	i	·
COc1cc(OC)c2ccc(=O)oc2c1	i	5.9%	-1.5%	1.3%	i	-5.3%
O=C(C[C@H]1C/C=C\CC[C@@H](Cc2ccc(F)cc2)C(=O)O[C@H](c2ccccc2)CNC1=O)N[C@H](CO)Cc1ccccc1	i	18.4µM*	-10.0%	14.6µM*	i	-18.2%
COc1ccccc1N1CCN(C(=O)CCn2cnc3onc(-c4ccc(F)cc4)c3c2=O)CC1	i	?	·	20.6µM*	i	·
Cc1ccccc1-c1cc2nc(NCc3cccnc3)n(C)c(=O)c2s1	i	?	?	?	i	-15.0%
COc1cccc(C(=O)Nc2nc(-c3nnn(-c4cccc(Cl)c4C)c3C)ns2)c1	i	?	·	?	14.6µM*	·
COc1ccc(C(=O)NNC(=S)NC(=O)c2ccc(Cl)cc2)cc1	i	?	?	23.1µM*	?	?
CC(OC(=O)CN1C(=O)NC2(CCCC2)C1=O)c1ccc(F)cc1 (stereo not drawn)	i	-16.4%	5.0%	15.0%	i	3.7%[9.24 µM]
CC1CN(C(=O)c2cccs2)CCN1C(=O)c1cccs1 (stereo not drawn)	i	-8.2%	10.1%	-0.6%	i	13.9%
COc1ccccc1Nc1nc(C)nc2c1oc1ccccc12	?	14.6µM*	-27.7%	9.2µM*	i	?
Oc1ccc(C2=NNC(=NCc3ccc4c(c3)OCO4)SC2)c(O)c1	7.31µM*	3.66µM*	?	4.61µM*	2.59µM*	20.6µM*

Source: PubChem BioAssay
